Our source for the outcome and AC50 values is PubChem BioAssay (EPA / NIEHS).

Structures are written as SMILES. Several values for one entry are separate records, joined by “and”; a condition that tells them apart may be missing. Equal entries are not always repeated. Results filed as inconclusive are left out. The source holds several records for some structures; these can differ, active in one and inactive in another. Activity calls are given as the source filed them. Rule for the calls: active = hit-call score of the fitted dose curve at least 0.9, where 1 is the maximum; inconclusive = response in the unintended direction; inactive = score below 0.9.

The target of assay [1] is human Peroxisome Proliferator-activated Receptor alpha (PPARa), PPARA (gene 5465) (UniProt Q07869). Put plainly: ATG_PPARa_TRANS: Attagene TRANS-FACTORIAL HepG2 Assay for human Peroxisome Proliferator-activated Receptor alpha (PPARa) (AID 2283001). A digest of the protocol: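 Measures transcriptional activity of an exogenous chimeric PPARa-Gal4 protein in transiently transfected HepG2 cells after 24 h dosing. Reporter mRNA quantified via RT-PCR and capillary electrophoresis; DMSO served as negative control.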

For assay [2], the target named is human Retinoic Acid Receptor beta (RARb), RARB (gene 5915) (UniProt P10826). The experiment in a line: ATG_RARb_TRANS: Attagene TRANS-FACTORIAL HepG2 Assay for human Retinoic Acid Receptor beta (AID 2283004). In a few lines:
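HepG2, transient MRTU transfection, NR–Gal4 chimera, 24 h treatment; RT-PCR plus CE fluorescence detection of reporter mRNA; gain of signal vs DMSO.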

In assay [3] the target is Retinoic acid receptor alpha (Homo sapiens) (UniProt P10276). Put plainly: ATG_RARa_TRANS: Attagene TRANS-FACTORIAL HepG2 Assay for human Retinoic Acid Receptor alpha (RARa) (AID 2283005). In a few lines: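 HepG2 transiently transfected with multiplex GAL4-UAS reporter units including a human RARa–GAL4 chimera; 24 h compound exposure. Reporter mRNA quantified by RT-PCR, 6-FAM labeling and capillary electrophoresis; gain of signal versus DMSO.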

The target in assay [4] is Peroxisome proliferator-activated receptor gamma (Homo sapiens) (UniProt P37231). The experiment in a line: ATG_PPARg_TRANS: Attagene TRANS-FACTORIAL HepG2 Assay for human Peroxisome Proliferator-activated Receptor-gamma (PPARg) (AID 2283007). A digest of the protocol:
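Liver-derived HepG2 cells expressing an exogenous NR-Gal4 chimera alongside GAL4-UAS reporter genes; 24 h exposure. Fluorescence of reporter RT-PCR products, separated by capillary electrophoresis, gives mRNA induction relative to DMSO.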

Assay [5] addresses human Retinoic Acid Receptor gamma (RARg), RARG (gene 5916) (UniProt P13631). The experiment in a line: ATG_RARg_TRANS: Attagene TRANS-FACTORIAL HepG2 Assay for human Retinoic Acid Receptor gamma (RARg) (AID 2283009). A digest of the protocol:
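HepG2, RARg-GAL4 TRANS system, 24 h exposure; reporter mRNA by RT-PCR + CE fluorescence; increase over DMSO.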

Assay [6] deals with Retinoic acid receptor RXR-alpha (Homo sapiens) (UniProt P19793). The experiment in a line: ATG_RXRa_TRANS: Attagene TRANS-FACTORIAL HepG2 Assay for human Retinoid X Receptor alpha (RXRa) (AID 2283012). A digest of the protocol: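 Cells (HepG2) carried transiently transfected GAL4-responsive reporter units. Following a 24 h chemical incubation, reporter mRNA induction was read via RT-PCR fragment analysis; DMSO served as negative control and baseline.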

In assay [7] the target is human Thyroid Receptor alpha (THRa1), THRA (gene 7067) (UniProt P10827). Put plainly: ATG_THRa1_TRANS: Attagene TRANS-FACTORIAL HepG2 Assay for human Thyroid Receptor alpha (THRa1) (AID 2283014). A digest of the protocol:
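First, HepG2 cells receive multiple GAL4-UAS reporter units and the chimeric receptor. They are then dosed for 24 h, after which RNA is reverse-transcribed, amplified, labelled, HpaI-cut and sized by capillary electrophoresis; gain relative to DMSO is scored.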

For assay [8], the target named is Nuclear receptor subfamily 1 group I member 2 (Homo sapiens) (UniProt O75469). Put plainly: ATG_PXR_TRANS: Attagene TRANS-FACTORIAL HepG2 Assay for human Pregnane X Receptor (PXR) (AID 2283008). A digest of the protocol: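 Measures mRNA induction of a GAL4-UAS-driven reporter in human HepG2 cells transiently expressing PXR fused to Gal4, following 24 h treatment. DMSO served as negative control and baseline.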

Assay [9] deals with human RAR-related Orphan Receptor beta (RORb), RORB (gene 6096) (UniProt Q92753). The experiment in a line: ATG_RORb_TRANS: Attagene TRANS-FACTORIAL HepG2 Assay for human RAR-related Orphan Receptor beta (RORb) (AID 2283010). A digest of the protocol:
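In this TRANS-format test, human HepG2 cells express chimeric NR-Gal4 fusion proteins driving GAL4-UAS reporters. After 24 h dosing, reporter transcripts are measured by fluorescent RT-PCR/capillary electrophoresis, with DMSO as negative control.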

The target in assay [10] is human Peroxisome Proliferator-activated Receptor delta (PPARd), PPARD (gene 5467) (UniProt Q03181). Put plainly: ATG_PPARd_TRANS: Attagene TRANS-FACTORIAL HepG2 Assay for human Peroxisome Proliferator-activated Receptor delta (PPARd) (AID 2283002). A digest of the protocol:
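HepG2 cells transiently transfected with GAL4-UAS multiplexed reporter units driven by exogenous chimeric NR-GAL4 proteins; 24 h compound exposure. Reporter mRNA measured by RT-PCR, 6-FAM primer extension, HpaI digestion and capillary electrophoresis; gain of signal fitted relative to DMSO.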

Assay [11] addresses human RAR-related Orphan Receptor gamma (RORg), RORC (gene 6097) (UniProt P51449). Put plainly: ATG_RORg_TRANS: Attagene TRANS-FACTORIAL HepG2 Assay for human RAR-related Orphan Receptor gamma (RORg) (AID 2283011). In a few lines:
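Activity is scored as increase in GAL4-UAS reporter mRNA over DMSO, detected by fluorescent RT-PCR and capillary electrophoresis in HepG2 cells transiently expressing a RORg-Gal4 chimera, 24 h after dosing.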

The target of assay [12] is human Retinoid X Receptor beta (RXRb), RXRB (gene 6257) (UniProt P28702). Put plainly: ATG_RXRb_TRANS: Attagene TRANS-FACTORIAL HepG2 Assay for human Retinoid X Receptor beta (RXRb) (AID 2283013). In a few lines:
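Multiplexed TRANS reporter assay in HepG2; 24 h dosing; reporter mRNA by RT-PCR/CE fluorescence; gain-of-signal relative to DMSO.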

Sequence of human Retinoid X Receptor beta (RXRb), RXRB (gene 6257) (P28702 whole entry, looked up): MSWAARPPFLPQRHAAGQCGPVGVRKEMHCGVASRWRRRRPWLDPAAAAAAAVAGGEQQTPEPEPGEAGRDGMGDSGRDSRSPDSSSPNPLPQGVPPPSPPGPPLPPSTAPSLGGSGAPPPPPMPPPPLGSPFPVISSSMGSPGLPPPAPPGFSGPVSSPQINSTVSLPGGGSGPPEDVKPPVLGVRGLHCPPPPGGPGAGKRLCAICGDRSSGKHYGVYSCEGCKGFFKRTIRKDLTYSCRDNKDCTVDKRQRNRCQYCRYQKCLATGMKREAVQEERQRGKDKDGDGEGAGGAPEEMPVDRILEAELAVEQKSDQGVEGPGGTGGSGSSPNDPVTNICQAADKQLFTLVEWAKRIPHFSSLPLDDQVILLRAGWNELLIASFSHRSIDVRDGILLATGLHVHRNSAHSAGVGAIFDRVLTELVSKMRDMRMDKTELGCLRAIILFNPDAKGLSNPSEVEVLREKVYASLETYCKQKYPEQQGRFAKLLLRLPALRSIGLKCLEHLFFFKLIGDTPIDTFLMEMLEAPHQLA
Sequence of human RAR-related Orphan Receptor gamma (RORg), RORC (gene 6097) (P51449 whole entry, looked up, the tested form may be a part): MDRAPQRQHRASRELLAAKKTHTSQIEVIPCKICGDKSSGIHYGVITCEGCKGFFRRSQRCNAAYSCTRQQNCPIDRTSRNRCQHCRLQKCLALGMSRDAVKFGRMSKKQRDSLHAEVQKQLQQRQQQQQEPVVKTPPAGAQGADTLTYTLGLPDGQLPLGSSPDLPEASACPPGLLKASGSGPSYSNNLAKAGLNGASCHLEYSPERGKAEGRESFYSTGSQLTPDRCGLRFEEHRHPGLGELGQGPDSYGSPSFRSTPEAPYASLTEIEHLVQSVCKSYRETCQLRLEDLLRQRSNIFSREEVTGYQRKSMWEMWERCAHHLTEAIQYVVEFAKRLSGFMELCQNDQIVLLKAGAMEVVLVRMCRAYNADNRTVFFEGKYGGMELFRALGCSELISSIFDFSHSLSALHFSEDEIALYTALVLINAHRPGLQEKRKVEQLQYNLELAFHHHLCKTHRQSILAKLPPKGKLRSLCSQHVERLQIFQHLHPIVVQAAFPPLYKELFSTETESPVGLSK
Sequence of human Peroxisome Proliferator-activated Receptor delta (PPARd), PPARD (gene 5467) (Q03181 whole entry, looked up, the tested form may be a part): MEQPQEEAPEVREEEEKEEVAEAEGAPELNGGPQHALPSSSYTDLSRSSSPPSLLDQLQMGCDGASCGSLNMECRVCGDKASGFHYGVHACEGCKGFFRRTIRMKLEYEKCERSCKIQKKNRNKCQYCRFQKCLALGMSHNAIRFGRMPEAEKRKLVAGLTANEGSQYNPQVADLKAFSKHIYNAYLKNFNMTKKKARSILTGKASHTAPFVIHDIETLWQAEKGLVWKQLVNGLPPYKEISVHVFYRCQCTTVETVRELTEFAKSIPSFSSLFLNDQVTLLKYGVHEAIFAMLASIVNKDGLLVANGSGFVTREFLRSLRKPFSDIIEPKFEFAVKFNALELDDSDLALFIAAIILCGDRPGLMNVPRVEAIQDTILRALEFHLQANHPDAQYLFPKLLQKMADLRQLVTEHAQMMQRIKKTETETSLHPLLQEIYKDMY
Sequence of human Thyroid Receptor alpha (THRa1), THRA (gene 7067) (P10827 whole entry, looked up, the tested form may be a part): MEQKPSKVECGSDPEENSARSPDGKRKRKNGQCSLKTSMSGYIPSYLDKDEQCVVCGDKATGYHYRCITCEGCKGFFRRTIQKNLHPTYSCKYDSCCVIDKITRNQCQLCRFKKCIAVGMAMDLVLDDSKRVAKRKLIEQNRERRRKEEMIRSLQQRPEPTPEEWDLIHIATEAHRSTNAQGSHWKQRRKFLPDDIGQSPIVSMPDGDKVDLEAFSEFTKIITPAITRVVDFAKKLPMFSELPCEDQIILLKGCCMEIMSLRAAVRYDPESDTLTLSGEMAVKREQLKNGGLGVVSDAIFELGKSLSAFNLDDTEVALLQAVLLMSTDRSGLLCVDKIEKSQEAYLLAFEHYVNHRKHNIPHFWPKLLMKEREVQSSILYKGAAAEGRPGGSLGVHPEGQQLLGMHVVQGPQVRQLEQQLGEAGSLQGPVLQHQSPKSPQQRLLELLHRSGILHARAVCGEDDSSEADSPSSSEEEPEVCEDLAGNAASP
Sequence of Peroxisome proliferator-activated receptor gamma (Homo sapiens) (P37231 whole entry, looked up, the tested form may be a part): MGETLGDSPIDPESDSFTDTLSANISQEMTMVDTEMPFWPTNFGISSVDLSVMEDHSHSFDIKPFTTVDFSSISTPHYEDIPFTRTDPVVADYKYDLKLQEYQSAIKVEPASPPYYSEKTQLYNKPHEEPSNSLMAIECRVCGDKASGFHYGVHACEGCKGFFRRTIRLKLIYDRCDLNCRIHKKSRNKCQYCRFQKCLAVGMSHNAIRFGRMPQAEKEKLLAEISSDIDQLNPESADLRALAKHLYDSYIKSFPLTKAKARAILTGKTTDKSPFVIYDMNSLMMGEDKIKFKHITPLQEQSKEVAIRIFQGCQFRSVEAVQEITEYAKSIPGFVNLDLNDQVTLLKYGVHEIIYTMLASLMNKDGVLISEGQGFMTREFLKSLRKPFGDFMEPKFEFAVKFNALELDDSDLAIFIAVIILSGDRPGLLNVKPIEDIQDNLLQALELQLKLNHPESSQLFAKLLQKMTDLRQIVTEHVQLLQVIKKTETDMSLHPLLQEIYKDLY
Sequence of human Retinoic Acid Receptor beta (RARb), RARB (gene 5915) (P10826 whole entry, looked up, the tested form may be a part): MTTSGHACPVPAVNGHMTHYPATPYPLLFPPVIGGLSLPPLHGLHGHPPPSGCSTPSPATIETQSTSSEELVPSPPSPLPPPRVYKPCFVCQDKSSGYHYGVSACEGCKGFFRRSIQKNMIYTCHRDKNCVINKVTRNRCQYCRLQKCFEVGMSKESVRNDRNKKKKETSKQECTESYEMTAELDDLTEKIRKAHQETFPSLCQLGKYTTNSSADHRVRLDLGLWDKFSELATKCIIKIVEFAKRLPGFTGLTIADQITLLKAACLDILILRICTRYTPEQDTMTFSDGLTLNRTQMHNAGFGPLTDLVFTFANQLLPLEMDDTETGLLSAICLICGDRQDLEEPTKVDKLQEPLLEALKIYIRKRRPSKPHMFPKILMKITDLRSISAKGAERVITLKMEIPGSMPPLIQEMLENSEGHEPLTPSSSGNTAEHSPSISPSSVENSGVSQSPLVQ
Sequence of Retinoic acid receptor RXR-alpha (Homo sapiens) (P19793 whole entry, looked up, the tested form may be a part): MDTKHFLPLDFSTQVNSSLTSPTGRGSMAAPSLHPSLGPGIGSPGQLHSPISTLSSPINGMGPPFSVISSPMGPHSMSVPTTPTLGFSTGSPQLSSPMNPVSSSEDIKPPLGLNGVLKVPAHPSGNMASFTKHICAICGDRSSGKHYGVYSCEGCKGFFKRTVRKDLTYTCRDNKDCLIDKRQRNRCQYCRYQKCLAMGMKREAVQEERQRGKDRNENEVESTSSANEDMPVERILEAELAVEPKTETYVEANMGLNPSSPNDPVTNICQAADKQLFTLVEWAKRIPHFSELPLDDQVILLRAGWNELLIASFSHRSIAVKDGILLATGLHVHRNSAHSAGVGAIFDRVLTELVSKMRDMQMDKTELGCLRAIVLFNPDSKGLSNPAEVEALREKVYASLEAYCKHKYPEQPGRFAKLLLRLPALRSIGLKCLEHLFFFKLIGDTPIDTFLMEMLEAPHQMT
Sequence of Nuclear receptor subfamily 1 group I member 2 (Homo sapiens) (O75469 whole entry, looked up, the tested form may be a part): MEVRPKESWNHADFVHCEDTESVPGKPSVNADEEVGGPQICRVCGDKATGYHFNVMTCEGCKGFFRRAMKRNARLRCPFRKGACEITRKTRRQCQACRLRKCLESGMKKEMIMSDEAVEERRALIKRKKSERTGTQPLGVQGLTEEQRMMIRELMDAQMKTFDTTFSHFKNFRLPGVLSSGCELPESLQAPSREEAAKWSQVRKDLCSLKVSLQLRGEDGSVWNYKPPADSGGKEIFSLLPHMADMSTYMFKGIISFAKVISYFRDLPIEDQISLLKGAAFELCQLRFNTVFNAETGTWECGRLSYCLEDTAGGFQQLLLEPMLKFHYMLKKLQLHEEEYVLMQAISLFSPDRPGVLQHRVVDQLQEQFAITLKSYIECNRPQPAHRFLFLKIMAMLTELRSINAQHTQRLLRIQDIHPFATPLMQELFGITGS
Sequence of Retinoic acid receptor alpha (Homo sapiens) (P10276 whole entry, looked up, the tested form may be a part): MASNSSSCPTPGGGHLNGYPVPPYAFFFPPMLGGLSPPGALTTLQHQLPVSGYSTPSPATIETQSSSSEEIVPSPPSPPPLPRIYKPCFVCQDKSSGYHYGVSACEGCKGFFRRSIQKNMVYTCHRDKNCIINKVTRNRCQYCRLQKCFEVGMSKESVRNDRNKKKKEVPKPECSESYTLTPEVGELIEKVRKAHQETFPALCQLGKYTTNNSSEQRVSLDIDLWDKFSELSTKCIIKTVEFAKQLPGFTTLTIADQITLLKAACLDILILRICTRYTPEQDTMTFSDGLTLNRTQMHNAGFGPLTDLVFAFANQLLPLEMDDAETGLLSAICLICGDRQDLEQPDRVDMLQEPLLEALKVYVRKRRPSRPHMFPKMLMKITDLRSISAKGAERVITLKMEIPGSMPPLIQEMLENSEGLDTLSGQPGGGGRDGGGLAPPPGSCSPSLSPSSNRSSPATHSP
Sequence of human RAR-related Orphan Receptor beta (RORb), RORB (gene 6096) (Q92753 whole entry, looked up, the tested form may be a part): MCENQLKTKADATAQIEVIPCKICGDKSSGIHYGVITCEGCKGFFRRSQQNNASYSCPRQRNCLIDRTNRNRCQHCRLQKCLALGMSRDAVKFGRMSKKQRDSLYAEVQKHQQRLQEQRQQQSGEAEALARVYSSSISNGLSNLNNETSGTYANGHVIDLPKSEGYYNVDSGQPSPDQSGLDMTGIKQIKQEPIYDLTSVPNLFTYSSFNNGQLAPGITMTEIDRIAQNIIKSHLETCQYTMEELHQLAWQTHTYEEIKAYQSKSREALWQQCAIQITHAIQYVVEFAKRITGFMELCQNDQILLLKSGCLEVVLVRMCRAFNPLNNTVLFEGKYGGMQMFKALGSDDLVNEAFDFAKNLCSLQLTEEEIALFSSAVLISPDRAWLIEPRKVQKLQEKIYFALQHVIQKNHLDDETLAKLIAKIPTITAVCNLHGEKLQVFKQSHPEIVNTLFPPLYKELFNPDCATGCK

Regarding `O=C1OC(=O)C(F)(F)C1(F)F`, the compound was classed as inactive in assay [1], in assay [2], in [3], in [4], in [5] and in assay [6]. For the same compound, the compound was called inactive in [7].

Consider `Nc1ccc(O)c(C(=O)O)c1`, for which the result in assay [1], in assay [2], in [4], in [8], in assay [5] and in [9] was inactive.

Take `CCCCCCCCCCCC(=O)O`: the compound was called inactive in [1], in assay [2], in assay [3], in assay [4], in [8] and in [5]. Besides, the compound was classed as inactive in assay [6] and in assay [7]. The AC50 in assay [4] is 52.9 µM (active).

`CC(C)c1c(C(=O)Nc2ccccc2)c(-c2ccccc2)c(-c2ccc(F)cc2)n1CC[C@@H](O)C[C@@H](O)CC(=O)O`: the result in [1], in assay [10] and in assay [11] was inactive. Also, the AC50 in assay [4] is 20.3 µM (active) and 19.6 µM (active); in assay [8], 9.99 µM (active).

As for `C[N+](C)(CCCNS(=O)(=O)CCC(F)(F)C(F)(F)C(F)(F)C(F)(F)C(F)(F)C(F)(F)F)CC(=O)[O-]`, the result in [1], in assay [2], in assay [3], in [4], in [5] and in [6] was inactive. Besides, the call in [12] and in assay [7] was inactive. Also, the AC50 in [8] is 0.00287 µM (active).

As for `Cc1cc(Cc2cc(C)cc(C(C)(C)C)c2O)c(O)c(C(C)(C)C)c1`, the compound was called inactive in assay [1], in [2], in assay [3], in assay [5], in assay [12] and in assay [7]. Moreover, the AC50 in [4] is 12.6 µM (active).

Turning to `CC1CNCC(C)O1` (stereo unspecified), the compound was called inactive in assay [1], in assay [2], in [4], in assay [5], in assay [11] and in assay [6]. Moreover, in assay [7], the call was inactive.

Turning to `FC(F)(F)C(F)(F)C(F)(F)C(F)(F)I`, the result in assay [1], in assay [2], in assay [4], in [11] and in assay [6] was inactive.

For `O=CC(F)(F)C(F)(F)C(F)(F)C(F)F`, the outcome in assay [1], in [10], in [4], in [8], in assay [9] and in [6] was inactive. In addition, in assay [7], the call was inactive.

Turning to `O=C1c2ccccc2C(=O)c2c(O)c(O)cc(O)c21`, the compound was classed as inactive in assay [1], in [2], in assay [3], in [5], in assay [9] and in assay [12]. The AC50 in [4] was 31.9 µM (active); in [8] it was 31.5 µM (active); in [7], 21.4 µM (active).

For the compound `COC(=O)C(F)(F)C(F)(F)C(F)(F)F`, the outcome in assay [1], in assay [10], in [4], in assay [6] and in assay [7] was inactive.

Take `COC(=O)C(F)(F)C(F)(F)C(F)(F)C(F)(F)C(F)(F)F`: the outcome in assay [1], in assay [2], in [8] and in [5] was inactive.

As to `COc1ccccc1NC(=O)c1cc2ccccc2cc1O`, the call in assay [1] and in [5] was inactive. Further, the AC50 is 8.06 µM (active) in [4], 1.23 µM (active) in assay [8] and 21.7 µM (active) in assay [7].

On to `CC(C)(O)C(=O)c1ccccc1`, for which the compound was called inactive in assay [10], in [2], in assay [3], in [11], in [6] and in assay [12]. Further, in assay [8], the AC50 is 30 µM (active).

Turning to `OCC1CCC(CO)CC1` (stereo unspecified), the result in assay [1], in [3], in assay [4] and in assay [5] was inactive.

On to `Clc1ccc2c(Cl)ccnc2c1`, for which the compound was called inactive in [10], in [2], in assay [3], in assay [5], in assay [6] and in [7]. In addition, the AC50 in [4] was 16.9 µM (active); in assay [8], 25.8 µM (active).

As for `CCCCCCCCC1CCC(=O)O1` (stereo unspecified), the call in assay [10], in assay [4], in [8], in [9], in [11] and in assay [6] was inactive. The outcome in assay [7] was inactive.

In the case of `O=S(=O)(c1ccc(OCc2ccccc2)cc1)c1ccccc1O`, the result in assay [1], in assay [6] and in [7] was inactive. Moreover, in assay [4], the AC50 is 0.66 µM (active).

As for `Cc1cc(=O)oc2cc(O)ccc12`, the compound was classed as inactive in assay [10], in assay [4], in [9], in assay [6], in [12] and in assay [7].

In the case of `FC(OC(F)(F)C(F)(F)C(F)(F)F)C(F)(F)F` (stereo unspecified), the call in assay [10], in assay [4], in assay [9], in assay [11] and in assay [6] was inactive.

The AC50 is the concentration at which the activity in the assay is half-maximal.
